Results from PubChem BioAssay (Tox21).
Inconclusive results are not listed. Where a call stands in place of a potency, no number is given. Values without a mark were called inactive. Calls of active or inactive are those of the source. Unless noted, calls come from the whole dose curve; as a rule, active = well fitted curve in the direction sought with a large enough effect in the repeat runs; inconclusive = weak or mixed curves; inactive = no such curve, though single readings can be large; an effect the other way counts as inactive or inconclusive.

Legend:
[1] = biological target: Aryl hydrocarbon receptor (Homo sapiens) (UniProt P35869); assay: qHTS assay to identify small molecule that activate the aryl hydrocarbon receptor (AhR) signaling pathway (AID 743085); note: nearly all actives have a fitted effect of over 15% in size; note: potency is the fitted concentration of half-maximal effect;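 for activation: HG2L7.5c1 human HepG2 liver cells with stably integrated DRE-driven firefly reporter; series mostly up to about 70 µM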
Procedure, shortened: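 Steps: seed HepG2-AhR-luc cells; allow 5 h at 37C; pin-transfer test compound or vehicle; incubate 24 h at 37C; add viability dye (30 min, 37C) and read fluorescence; add luciferase substrate (30 min, RT) and read luminescence.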

[2] = qHTS assay to identify small molecule that activate the aryl hydrocarbon receptor (AhR) signaling pathway - cell viability counter screen (AID 743086); note: nearly all actives have a fitted effect of over 45% in size; note: potency is the fitted concentration of half-maximal effect
Procedure, shortened: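 HepG2-AhR-luc (HG2L7.5c1) cells, 4000/well, treated 24 h at 37 C with compound; viability measured as CellTiter-Fluor fluorescence after 30 min in the same wells as the luciferase read.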

[3] = qHTS assay for small molecule agonists of the antioxidant response element (ARE) signaling pathway - cell viability counter screen (AID 743203; calls by dose curve; note: nearly all actives have a fitted effect of over 55% in size; note: potency is the fitted concentration of half-maximal effect)
Procedure, shortened: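 Luminescence read-out (CellTiter-Glo, 30 min at room temperature) measured cell viability in the same wells as the ARE beta-lactamase reporter. HepG2 ARE-bla cells were treated with compounds for 16 hrs at 37C/5% CO2.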

[4] = qHTS assay for small molecule activators of the heat shock response signaling pathway - cell viability counter screen (AID 743209); note: nearly all actives have a fitted effect of over 50% in size
Procedure, shortened: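 HSE-bla HeLa; 1500 cells/well; overnight 37 C, 5% CO2; compound 5 h 37 C; LiveBLAzer B/G substrate 2.5 h RT; CellTiter-Glo 30 min RT; luminescence.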

[5] = qHTS assay for small molecule activators of the heat shock response signaling pathway (AID 743210; active = well fitted activation curve with a large enough effect in the signal ratio in the repeat runs, with a control signal flat, not every such curve was filed as active; the % refers to the signal ratio;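 note: HeLa cells with beta-lactamase reporter driven by heat shock elements; series mostly up to about 63 µM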)
Procedure, shortened: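 Following overnight attachment, HSE-bla HeLa cells received test compounds for 5 h at 37 C; beta-lactamase activity was then detected via FRET substrate fluorescence.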

[6] = qHTS assay to identify small molecule agonists of the peroxisome proliferator-activated receptor delta (PPARd) signaling pathway - cell viability counter screen (AID 743211); note: nearly all actives have a fitted effect of over 55% in size; note: potency is the fitted concentration of half-maximal effect
Procedure, shortened: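 Viability of GeneBLAzer PPARd UAS-bla HEK293H cells was assessed after 17 h compound incubation at 37C, using CellTiter-Glo reagent added after the reporter read and luminescence recorded 30 min later.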

[7] = qHTS assay to identify small molecule antagonists of the peroxisome proliferator-activated receptor delta (PPARd) signaling pathway - cell viability counter screen (AID 743213); note: nearly all actives have a fitted effect of over 50% in size; note: potency is the fitted concentration of half-maximal effect
Procedure, shortened: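 Agonist-stimulated (L165041, 300 nM final) HEK293H PPARd UAS-bla cells are exposed to compounds for 17 h at 37 C, and ATP-based luminescence (CellTiter-Glo) from the same wells reports cytotoxicity.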

[8] = qHTS assay to identify small molecule agonists of the farnesoid-X-receptor (FXR) signaling pathway - cell viability counter screen (AID 743218); note: nearly all actives have a fitted effect of over 45% in size; note: potency is the fitted concentration of half-maximal effect
Procedure, shortened: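 Luminescence from CellTiter-Glo, read after 30 min at RT, reports viability of GeneBLAzer FXR-UAS-bla HEK 293T cells treated 16 h with compounds in the wells used for the beta-lactamase reporter.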

[9] = biological target: Bile acid receptor (Homo sapiens) (UniProt Q96RI1); assay: qHTS assay to identify small molecule agonists of the farnesoid-X-receptor (FXR) signaling pathway (AID 743220; active = well fitted activation curve with a large enough effect in the signal ratio in the repeat runs, not every such curve was filed as active; the % refers to the signal ratio)
Procedure, shortened: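 FXR-UAS-bla HEK 293T cells carrying a UAS-driven beta-lactamase reporter were plated for 5 h at 37C/5% CO2, then exposed to DMSO-dissolved Tox21 10K compounds for 16 h at 37C. A LiveBLAzer B/G FRET substrate was loaded for 2 h at room temperature before fluorescence reading.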

[10] = qHTS assay to identify small molecule antagonists of the farnesoid-X-receptor (FXR) signaling pathway - cell viability counter screen (AID 743221; active = well fitted cell-killing curve with a large enough effect in the repeat runs, not every such curve was filed as active; note: nearly all actives have a fitted effect of over 50% in size)
Procedure, shortened: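 Quantitative HTS of the Tox21 10K library run in parallel with the beta-lactamase reporter read. HEK 293T cells carrying a UAS-driven bla reporter got compound and 50 uM CDCA (final) for 16 h; ATP-based luminescence followed.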

[11] = biological target: Vitamin D3 receptor (Homo sapiens) (UniProt P11473); assay: qHTS assay to identify small molecule antagonists of the vitamin D receptor (VDR) signaling pathway (AID 743223; active = well fitted inhibition curve with a large enough effect in the signal ratio in the repeat runs, not every such curve was filed as active; the % refers to the signal ratio)
Procedure, shortened: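 Fluorescence from LiveBLAzer B/G FRET substrate, read after 2 h at room temperature, reflects beta-lactamase reporter activity in VDR-bla cells treated 16 h at 37C with compounds and agonist 1alpha,25-dihydroxyvitamin D3 (3 nM final).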

[12] = qHTS assay to identify small molecule antagonists of the peroxisome proliferator-activated receptor gamma (PPARg) signaling pathway - cell viability counter screen (AID 743194); note: nearly all actives have a fitted effect of over 55% in size
Procedure, shortened: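 Cytotoxicity counter screen in PPARg-bla HEK293H cells, same wells as reporter assay. Compounds plus 50 nM rosiglitazone (final) for 17 h at 37 C, then viability read by CellTiter-Glo luminescence.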

[13] = biological target: Peroxisome proliferator-activated receptor delta (Homo sapiens) (UniProt Q03181); assay: qHTS assay to identify small molecule agonists of the peroxisome proliferator-activated receptor delta (PPARd) signaling pathway (AID 743212; calls by dose curve)
Procedure, shortened: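 Tox21 library screened in GeneBLAzer PPARd UAS-bla HEK293H cells. After compound treatment at 37 C, a FRET-based beta-lactamase substrate was applied for 2 h and fluorescence recorded.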

[14] = biological target: Bile acid receptor (Homo sapiens) (UniProt Q96RI1); assay: qHTS assay to identify small molecule antagonists of the farnesoid-X-receptor (FXR) signaling pathway (AID 743217; active = well fitted inhibition curve with a large enough effect in the signal ratio in the repeat runs, not every such curve was filed as active; the % refers to the signal ratio)
Procedure, shortened: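 Read-out: beta-lactamase FRET fluorescence (LiveBLAzer B/G substrate, 2 h, room temperature) in GeneBLAzer FXR-UAS-bla HEK 293T cells. Compounds were co-dosed with 50 uM chenodeoxycholic acid (final) and incubated 16 h at 37 °C.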

[15] = qHTS assay to identify small molecule agonists of the vitamin D receptor (VDR) signaling pathway - cell viability counter screen (AID 743224); note: series mostly up to about 63 µM; nearly all actives have a fitted effect of over 50% in size
Procedure, shortened: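 Cytotoxicity counter screen: VDR-bla cells, 16 h compound exposure at 37C, 5% CO2; CellTiter-Glo luminescence, 30 min RT, same wells as bla read.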

[16] = biological target: Peroxisome proliferator-activated receptor delta (Homo sapiens) (UniProt Q03181); assay: qHTS assay to identify small molecule antagonists of the peroxisome proliferator-activated receptor delta (PPARd) signaling pathway (AID 743215; active = well fitted inhibition curve with a large enough effect in the signal ratio in the repeat runs, not every such curve was filed as active; the % refers to the signal ratio; note: series mostly up to about 62 µM)
Procedure, shortened: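 HEK293H GeneBLAzer PPARd UAS-bla reporter cells; cpd + L165041 300 nM final, 17 h 37 C; LiveBLAzer B/G FRET substrate 2 h RT; fluorescence intensity read-out. Antagonist mode.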

[17] = biological target: Vitamin D3 receptor (Homo sapiens) (UniProt P11473); assay: qHTS assay to identify small molecule agonists of the vitamin D receptor (VDR) signaling pathway (AID 743222; calls by dose curve)
Procedure, shortened: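 Beta-lactamase reporter readout (LiveBLAzer B/G FRET, 2 h RT) in VDR-bla cells after 16 h compound treatment at 37C, 5% CO2; cells pre-incubated 4 h before pin transfer of DMSO solutions.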

[18] = biological target: Peroxisome proliferator-activated receptor gamma (Homo sapiens) (UniProt P37231); assay: qHTS assay to identify small molecule agonists of the peroxisome proliferator-activated receptor gamma (PPARg) signaling pathway (AID 743094; active = well fitted activation curve with a large enough effect in the signal ratio in the repeat runs, not every such curve was filed as active; the % refers to the signal ratio)
Procedure, shortened: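 HEK293H PPARg-bla cells, 5 h settle at 37C/5% CO2; compound (DMSO) 17 h, 37C; B/G FRET substrate 1 h RT; fluorescence intensity read-out. qHTS format.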

[19] = biological target: Peroxisome proliferator-activated receptor gamma (Homo sapiens) (UniProt P37231); assay: qHTS assay to identify small molecule antagonists of the peroxisome proliferator-activated receptor gamma (PPARg) signaling pathway (AID 743191; calls by dose curve; note: series mostly up to about 63 µM; nearly all actives have a fitted effect of over 30% in size)
Procedure, shortened: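 GeneBLAzer PPARg UAS-bla HEK293H cells, 5 h post-plating, exposed to compounds 17 h at 37C. LiveBLAzer B/G FRET substrate added for 1 h at room temperature; beta-lactamase reporter read by fluorescence intensity.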

[20] = qHTS assay for small molecule agonists of the antioxidant response element (ARE) signaling pathway (AID 743202; active = well fitted activation curve with a large enough effect in the signal ratio in the repeat runs, not every such curve was filed as active; the % refers to the signal ratio; note: potency is the fitted concentration of half-maximal effect)
Procedure, shortened: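 HepG2 ARE-bla cells; 16 h treatment at 37 C; FRET-based beta-lactamase fluorescence read after 2 h substrate incubation at room temperature.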

Peroxisome proliferator-activated receptor gamma (Homo sapiens), sequence (P37231 whole entry, looked up): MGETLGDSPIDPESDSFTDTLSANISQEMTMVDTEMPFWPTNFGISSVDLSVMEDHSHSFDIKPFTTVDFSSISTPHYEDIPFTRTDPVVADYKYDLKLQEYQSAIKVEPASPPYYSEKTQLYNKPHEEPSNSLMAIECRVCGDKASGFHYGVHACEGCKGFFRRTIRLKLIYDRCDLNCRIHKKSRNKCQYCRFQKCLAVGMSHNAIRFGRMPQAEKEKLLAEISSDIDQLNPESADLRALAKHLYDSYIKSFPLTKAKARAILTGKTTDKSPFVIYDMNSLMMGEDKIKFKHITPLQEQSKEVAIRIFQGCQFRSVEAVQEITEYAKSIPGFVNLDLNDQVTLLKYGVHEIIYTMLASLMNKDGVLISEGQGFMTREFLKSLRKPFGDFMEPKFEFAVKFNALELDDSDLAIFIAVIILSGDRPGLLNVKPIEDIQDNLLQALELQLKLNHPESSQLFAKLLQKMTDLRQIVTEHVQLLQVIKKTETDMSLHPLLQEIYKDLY
Peroxisome proliferator-activated receptor delta (Homo sapiens), sequence (Q03181 whole entry, looked up): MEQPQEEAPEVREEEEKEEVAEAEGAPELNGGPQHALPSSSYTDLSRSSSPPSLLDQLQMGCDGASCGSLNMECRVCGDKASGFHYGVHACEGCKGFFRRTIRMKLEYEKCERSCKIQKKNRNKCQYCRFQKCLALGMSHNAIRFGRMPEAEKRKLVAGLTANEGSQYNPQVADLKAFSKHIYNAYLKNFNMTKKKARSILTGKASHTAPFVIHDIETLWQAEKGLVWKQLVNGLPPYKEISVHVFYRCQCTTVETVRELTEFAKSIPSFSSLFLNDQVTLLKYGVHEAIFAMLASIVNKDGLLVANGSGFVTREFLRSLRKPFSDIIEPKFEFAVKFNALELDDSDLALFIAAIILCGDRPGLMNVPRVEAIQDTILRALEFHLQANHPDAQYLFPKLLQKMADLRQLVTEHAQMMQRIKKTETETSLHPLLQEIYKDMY
Bile acid receptor (Homo sapiens), sequence (Q96RI1 whole entry, looked up): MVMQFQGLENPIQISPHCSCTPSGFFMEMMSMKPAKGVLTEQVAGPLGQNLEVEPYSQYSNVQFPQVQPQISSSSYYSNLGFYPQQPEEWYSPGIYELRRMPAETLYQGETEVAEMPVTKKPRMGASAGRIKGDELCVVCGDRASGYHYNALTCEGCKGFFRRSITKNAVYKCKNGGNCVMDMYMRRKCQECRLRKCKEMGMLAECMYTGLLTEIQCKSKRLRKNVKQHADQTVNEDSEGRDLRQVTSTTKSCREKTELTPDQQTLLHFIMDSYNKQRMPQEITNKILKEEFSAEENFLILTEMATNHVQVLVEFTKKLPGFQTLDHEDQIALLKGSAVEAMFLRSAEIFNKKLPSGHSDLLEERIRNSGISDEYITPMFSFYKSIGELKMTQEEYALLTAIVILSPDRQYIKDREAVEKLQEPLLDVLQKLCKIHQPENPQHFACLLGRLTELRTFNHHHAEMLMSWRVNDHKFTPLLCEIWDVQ
Aryl hydrocarbon receptor (Homo sapiens), sequence (P35869 whole entry, looked up): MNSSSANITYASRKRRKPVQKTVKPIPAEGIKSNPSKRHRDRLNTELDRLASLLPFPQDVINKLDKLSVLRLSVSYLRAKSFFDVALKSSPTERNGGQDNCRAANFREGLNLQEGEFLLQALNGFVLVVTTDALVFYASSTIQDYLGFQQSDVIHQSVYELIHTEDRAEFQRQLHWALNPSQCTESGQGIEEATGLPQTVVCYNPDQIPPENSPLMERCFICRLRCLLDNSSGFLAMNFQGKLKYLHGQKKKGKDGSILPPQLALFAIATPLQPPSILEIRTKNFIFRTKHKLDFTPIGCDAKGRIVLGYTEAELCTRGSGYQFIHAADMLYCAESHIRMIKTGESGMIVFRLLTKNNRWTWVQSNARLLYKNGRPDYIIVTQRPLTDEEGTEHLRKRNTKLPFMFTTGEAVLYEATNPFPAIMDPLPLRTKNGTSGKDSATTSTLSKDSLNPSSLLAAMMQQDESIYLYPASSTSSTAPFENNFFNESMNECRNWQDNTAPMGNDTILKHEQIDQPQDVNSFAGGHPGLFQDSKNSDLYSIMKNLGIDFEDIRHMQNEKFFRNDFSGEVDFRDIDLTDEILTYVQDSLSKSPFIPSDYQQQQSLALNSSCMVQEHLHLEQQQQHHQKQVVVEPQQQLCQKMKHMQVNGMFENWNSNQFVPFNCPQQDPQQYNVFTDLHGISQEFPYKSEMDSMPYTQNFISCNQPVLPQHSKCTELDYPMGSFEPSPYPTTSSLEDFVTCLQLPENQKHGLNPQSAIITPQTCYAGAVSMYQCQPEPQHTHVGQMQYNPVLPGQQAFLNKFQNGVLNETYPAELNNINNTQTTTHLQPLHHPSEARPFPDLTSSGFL
Vitamin D3 receptor (Homo sapiens), sequence (P11473 whole entry, looked up): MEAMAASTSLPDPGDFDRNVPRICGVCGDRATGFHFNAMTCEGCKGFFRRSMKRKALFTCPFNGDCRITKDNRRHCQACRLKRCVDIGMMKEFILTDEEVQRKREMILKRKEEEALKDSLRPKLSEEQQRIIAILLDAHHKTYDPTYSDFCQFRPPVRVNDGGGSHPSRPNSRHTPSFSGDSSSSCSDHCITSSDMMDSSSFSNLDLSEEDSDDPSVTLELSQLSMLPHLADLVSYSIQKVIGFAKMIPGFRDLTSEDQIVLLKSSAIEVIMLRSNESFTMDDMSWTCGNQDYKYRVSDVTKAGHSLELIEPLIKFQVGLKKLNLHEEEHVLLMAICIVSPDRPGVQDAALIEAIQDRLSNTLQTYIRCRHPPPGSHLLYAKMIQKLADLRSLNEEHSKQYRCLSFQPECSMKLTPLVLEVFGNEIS

Row | SMILES | Potency [1] | Potency [2] | Potency [3] | Potency [4] | Potency [5] | Potency [6] | Potency [7] | Potency [8] | Potency [9] | Potency [10] | outcome [11] | Potency [12] | Potency [13] | Potency [14] | Potency [15] | Potency [16] | outcome [17] | Potency [18] | Potency [19] | Potency [20]
1 | O=C(N[C@@H](c1ccccc1)[C@@H]1CCCCN1)c1cccc(C(F)(F)F)c1Cl | inactive | 24.3 µM (active) | 21.7 µM (active) | inactive | inactive | 27.5 µM (active) | 27.5 µM (active) | 43.6 µM (active) | inactive | inactive | inactive | – | – | – | – | – | – | – | – | –
2 | CCNC(=O)N1CCN(CCCC(c2ccc(F)cc2)c2ccc(F)cc2)CC1 | inactive | 13.3 µM (active) | inactive | inactive | inactive | – | inactive | inactive | – | inactive | inactive | inactive | inactive | – | – | – | – | – | – | –
3 | C/C=C/C=C/CCCCCCCO | inactive | inactive | inactive | – | – | inactive | – | inactive | – | inactive | – | inactive | inactive | inactive | inactive | – | – | – | – | –
4 | O=c1[nH]c2ccc(S(=O)CCN3CCC(Cc4ccc(F)cc4)CC3)cc2o1 (stereo not drawn) | inactive | inactive | inactive | inactive | inactive | inactive | inactive | – | – | inactive | – | inactive | – | – | inactive | inactive | – | – | – | –
5 | Brc1cc(-c2ccc(Br)c(Br)c2Br)cc(Br)c1Br | 8.5 µM (active) | inactive | inactive | inactive | inactive | inactive | inactive | – | – | inactive | inactive | inactive | inactive | – | inactive | inactive | inactive | – | – | –
6 | CC(=N\O)/C(C)=N/O | inactive | – | inactive | – | inactive | inactive | inactive | – | – | – | inactive | inactive | inactive | – | inactive | – | inactive | inactive | inactive | –
7 | NC(=O)N(O)[C@@H]1C=C[C@H](Oc2cccc(Oc3ccc(F)cc3)c2)C1 | inactive | – | inactive | inactive | inactive | inactive | inactive | – | inactive | inactive | inactive | inactive | inactive | inactive | inactive | inactive | – | inactive | – | 17.2 µM (active)
8 | C[N+]1(C)CCC(=C(c2ccccc2)c2ccccc2)CC1 | inactive | inactive | – | inactive | – | inactive | inactive | inactive | inactive | inactive | inactive | inactive | – | – | – | – | inactive | – | – | –
9 | O=C(CCC1CCN(Cc2ccccc2)CC1)c1ccc2c(c1)NCCCC2 | 23.7 µM (active) | – | inactive | inactive | inactive | – | inactive | inactive | – | inactive | – | inactive | – | – | – | – | – | inactive | inactive | 23.7 µM (active)
10 | Cc1cc(O)c2c(O)c3c(O)cccc3cc2c1 | 2.66 µM (active) | inactive | – | inactive | inactive | inactive | inactive | inactive | – | inactive | – | inactive | – | inactive | – | – | – | – | – | 11.9 µM (active)
